In general, AC50 refers to the concentration at which the activity in the assay is half-maximal.

Records with an inconclusive call do not appear. Calls of active or inactive are those of the source. The calls were made as follows: active = hit-call score of the fitted dose curve at least 0.9, where 1 is the maximum; inconclusive = response in the unintended direction; inactive = score below 0.9.

Chain of chimpanzee Androgen Receptor (AR), AR (gene 747460) (O97775 whole entry, looked up): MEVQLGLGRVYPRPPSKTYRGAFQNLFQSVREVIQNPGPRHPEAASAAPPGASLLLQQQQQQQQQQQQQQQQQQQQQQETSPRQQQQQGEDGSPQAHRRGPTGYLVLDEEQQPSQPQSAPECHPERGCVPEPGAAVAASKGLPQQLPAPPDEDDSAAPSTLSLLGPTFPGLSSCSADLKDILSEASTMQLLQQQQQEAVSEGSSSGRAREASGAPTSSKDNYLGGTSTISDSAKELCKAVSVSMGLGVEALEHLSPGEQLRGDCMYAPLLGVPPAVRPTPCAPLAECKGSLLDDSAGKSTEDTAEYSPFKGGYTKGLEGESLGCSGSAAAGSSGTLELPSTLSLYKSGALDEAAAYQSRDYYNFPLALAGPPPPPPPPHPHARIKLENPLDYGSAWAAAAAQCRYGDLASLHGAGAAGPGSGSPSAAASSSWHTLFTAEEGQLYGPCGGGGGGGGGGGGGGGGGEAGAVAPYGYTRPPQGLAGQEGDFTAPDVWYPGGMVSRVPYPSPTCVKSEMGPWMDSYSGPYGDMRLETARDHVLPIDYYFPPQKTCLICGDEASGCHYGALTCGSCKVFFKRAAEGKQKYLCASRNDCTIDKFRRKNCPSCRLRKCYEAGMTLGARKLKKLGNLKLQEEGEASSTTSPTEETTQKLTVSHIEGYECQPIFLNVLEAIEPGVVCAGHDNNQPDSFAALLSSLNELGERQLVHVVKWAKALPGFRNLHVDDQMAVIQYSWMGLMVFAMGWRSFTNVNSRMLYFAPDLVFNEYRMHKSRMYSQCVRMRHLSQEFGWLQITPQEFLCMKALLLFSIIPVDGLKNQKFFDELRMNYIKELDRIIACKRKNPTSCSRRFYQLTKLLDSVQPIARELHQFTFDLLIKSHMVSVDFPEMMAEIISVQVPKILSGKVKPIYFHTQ

The target in this assay is chimpanzee Androgen Receptor (AR), AR (gene 747460) (UniProt O97775). Description: NVS_NR_cAR: NovaScreen (NVS) Nuclear Receptor Binding Assay for chimpanzee Androgen Receptor (AR) (AID 2283346).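 Also: a loss of bound radioligand signal versus DMSO counts as binding.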 The method, then:
NVS_NR_cAR is a biochemical, single-readout assay that uses extracted gene-proteins from Sf9/Sf21 in a cell-free assay. Measurements were taken 72 hours after chemical dosing in a 96-well plate.NVS_NR_cAR is one of one assay component(s) measured or calculated from the NVS_NR_cAR assay. It is designed to make measurements of radioligand binding, a form of binding reporter, as detected with scintillation counting signals by Lysate-based radiodetection technology.Data from the assay component NVS_NR_cAR was analyzed into 1 assay endpoint. This assay endpoint, NVS_NR_cAR, was analyzed in the positive analysis fitting direction relative to DMSO as the negative control and baseline of activity. Using a type of binding reporter, loss-of-signal activity can be used to understand changes in the binding as they relate to the gene AR. Furthermore, this assay endpoint can be referred to as a primary readout, because the performed assay has only produced 1 assay endpoint. To generalize the intended target to other relatable targets, this assay endpoint is annotated to the nuclear receptor intended target family, where the subfamily is steroidal.
Binding assays used specific radioligands (tritiated, iodinated) with non-radioactive competitive displacement ligands in agonist or antagonist protocols (as indicated) and various reference compounds and inhibitors to titrate specific binding to receptors and transporters. Most enzyme assays (CYPs, kinases, phosphatases, proteases, HDACs) used recombinant protein and specific substrates (fluorescence mostly, some colorimetric and radioactive) and inhibitors, followed by a biochemical separation of substrate and product. All assays for the biochemical HTS were initially run in duplicate at a single concentration (10 uM for CYP450 assays and 25 uM for all others). […] Each assay was run with positive and negative controls, and concurrent controls on every plate. The follow-up (secondary) screen tested active chemical-pairs in concentration series, as well as a few additional assays not tested in the primary screen, some selected negative inactives, and several cases re-run in the concentration series for confirmatory purposes.
For the compound `CN(C)c1ccc2nc3ccc(=[N+](C)C)cc-3sc2c1`, the concentration at half-maximal activity (AC50) was 11.2 µM (active). The same measure, in the same setting: the value for `O=C(O)c1cc(O)c2ccccc2c1O` was 35 µM (active); that for `Oc1ccc(-c2ccccc2)c(Cl)c1` was 14.1 µM (active).

In the case of `CC(C)c1cc(C(C)C)cc(C(C)C)c1`, the compound was called inactive. As to `Cc1ccc([N+](=O)[O-])cc1N`, the AC50 was 20.8 µM (active). With `CC(C)(C)NC(=O)[C@H]1CC[C@H]2[C@@H]3CC[C@H]4NC(=O)C=C[C@]4(C)[C@H]3CC[C@]12C`, the call was inactive.

As to `CCCCCC[C@@H](O)C/C=C\CCCCCCCC(=O)OCC(O)CO` (some centres undefined), the call was inactive. With `N#Cc1ccc(C(c2ccc(C#N)cc2)n2cncn2)cc1`, the AC50 was 7.43 µM (active). With `CCOC(=O)/C=C\C(=O)OCC`, the AC50 is 5 µM (active). In the case of `CCN1CN(CC)CN(CC)C1`, the compound was called inactive. For `O=c1c(O)c(-c2ccc(O)cc2O)oc2cc(O)cc(O)c12`, the AC50 was 9.55 µM (active). In the case of `CC(=O)OC(C)c1ccccc1` (centres undefined), the call was inactive. For the compound `CCCCC/C=C\C/C=C\CCCCCCCC(=O)O`, the AC50 was 25 µM (active).

With `C=CC(=O)OCC(C)OCC(C)OCC(C)OC(=O)C=C` (centres undefined), the AC50 was 6.29 µM (active). Regarding `C=C1C[C@H]2[C@@H]3C=C(C)C4=CC(=O)CC[C@]4(C)[C@H]3CC[C@]2(C)[C@@]1(OC(C)=O)C(C)=O`, the concentration at half-maximal activity (AC50) is 0.33 µM (active). For `Oc1ccccc1Cc1ccccc1O`, the AC50 was 25 µM (active). On the same count and under the same terms, with `O=C(OCc1ccccc1)c1ccc(O)cc1` the figure was 25 µM (active). As for `CC1(C)CC(O)CC(C)(C)N1[O]`, the outcome was inactive. Same read-out and setting: with `C=C[Si](OCCOC)(OCCOC)OCCOC` the entry was “inactive”.

The record behind these values is PubChem BioAssay (EPA / NIEHS).
